The record followed here is PubChem BioAssay (EPA / NIEHS).

Assay [1] in a line: APR_HepG2_CellCycleArrest_24hr: Apredica 24-hour HepG2 Assay for Cell Cycle Arrest (AID 2282905).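 Further: cell cycle arrest scored as ratio of 2N to 4N nuclear DNA content.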 The note with it: imaging, actives raise or lower the signal. The gist of the method: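 After 24 h exposure at 0.39–200 uM in 0.5% DMSO, fixed cells received Hoechst 33342 staining. Imaging quantified per-nucleus DNA content; gain or loss fitted against DMSO controls.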
A short description of assay [2]: APR_HepG2_NuclearSize_24hr: Apredica 24-hour HepG2 Assay for Nuclear Size (AID 2282907). The note with it: high-content imaging, actives raise or lower the signal. The gist of the method:
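Nuclear size from Hoechst 33342-stained, formaldehyde-fixed HepG2 nuclei imaged by high-content microscopy, after 24 h dosing at ten concentrations from 0.39 to 200 uM in 0.5% DMSO; gain or loss relative to DMSO baseline.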

Assay [3] in a line: APR_HepG2_CellLoss_24hr: Apredica 24-hour HepG2 Assay for Cell Loss (AID 2282908).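 On AC50: fit in both directions so a hit may be cell loss or gain.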 The note with it: high-content imaging. The essentials: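 Nuclei stained with Hoechst 33342 after formaldehyde fixation (3.7%) were imaged at 20x to count cells. Exposure lasted 24 hr, at ten concentrations from 0.39 to 200 uM in duplicate, with 0.5% v/v DMSO. Fit bidirectional, relative to DMSO.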

Assay [4] is described as follows: APR_HepG2_MicrotubuleCSK_24hr: Apredica 24-hour HepG2 Assay for Microtubule CSK Stabilty (AID 2282909). The note with it: HepG2 microtubule cytoskeleton imaging, actives raise or lower the signal. The gist of the method: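 Fixed HepG2 cells were stained for alpha-tubulin and imaged after 24 hr exposure to ten concentrations spanning 0.39–200 uM in 0.5% DMSO. Signal change was fitted in both directions relative to DMSO; taxol was the positive control.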

The nature of assay [5]: APR_HepG2_MitoticArrest_24hr: Apredica 24-hour HepG2 Assay for Mitotic Arrest (AID 2282910). The note with it: high-content imaging, actives raise or lower the signal. The gist of the method: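 Treatment lasted 24 hr in the human HepG2 line at 0.39–200 uM, solvent held at 0.5% DMSO. Fixed cells were stained with Hoechst 33342 and anti-phospho-histone H3, imaged at 20x, and analysed by gain- or loss-of-signal fitting against DMSO.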

A short description of assay [6]: APR_HepG2_MitoMembPot_24hr: Apredica 24-hour HepG2 Assay for Mitochondrial Membrane Potential (AID 2282911). The conditions noted are these: imaging, actives raise or lower the signal. The gist of the method:
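HepG2, 24 hr dosing, 10 concentrations 0.39–200 uM, 0.5% DMSO final. Live-cell MitoTracker Red CMXRos 250 nM 30 min, then 3.7% formaldehyde fix. HCS fluorescence imaging, 20x; bidirectional fit vs DMSO baseline.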

A short description of assay [7]: APR_HepG2_MitoMass_24hr: Apredica 24-hour HepG2 Assay for Mitochondrial Mass (AID 2282912). The note with it: high-content imaging, actives raise or lower the signal. The gist of the method: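 Endpoint is MitoTracker Red CMXRos (250 nM, 30 min, pre-fixation) intensity from 20x high-content imaging, nuclei located by Hoechst. Human HepG2 cells received ten concentrations from 0.39 to 200 uM in 0.5% DMSO for 24 hr, duplicate wells. Bidirectional fit relative to DMSO.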

Assay [8] is described as follows: APR_HepG2_p53Act_24hr: Apredica 24-hour HepG2 Assay for p53 Activation (AID 2282913).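 Further: p53 protein immunofluorescence averaged per cell in HepG2 with Hoechst nuclei.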 The note with it: high-content imaging, actives raise or lower the signal. The essentials:
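Read-out: Cy5 immunofluorescence for p53 in fixed, permeabilized HepG2, imaged by HCS with Hoechst-defined nuclei. Dosing was 24 hr at 0.39–200 uM in 0.5% DMSO. Curves were fitted bidirectionally relative to DMSO.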

A short description of assay [9]: APR_HepG2_CellCycleArrest_72hr: Apredica 72-hour HepG2 Assay for Cell Cycle Arrest (AID 2282914). The conditions noted are these: high-content imaging, actives raise or lower the signal. The essentials:
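HepG2, 72 hr exposure, 10-point 0.39–200 uM, duplicate, 0.5% DMSO final. Fix 3.7% formaldehyde 30 min RT, Triton X-100 0.5%, Hoechst 33342 2 ug/mL. ArrayScan 20x, six fields/well; DNA content per nucleus; bidirectional fit vs DMSO.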

A short description of assay [10]: APR_HepG2_P-H2AX_72hr: Apredica 72-hour HepG2 Assay for H2AX Phosphorylation (AID 2282916).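 Further: phospho-histone H2A.x immunostain intensity per cell marking DNA damage.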 The conditions noted are these: imaging, actives raise or lower the signal. The essentials:
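Phospho-histone H2A.x immunofluorescence, multiplexed with Hoechst and c-Jun, quantified by high-content imaging. Compounds applied to HepG2 for 72 h across ten concentrations (0.39–200 uM, 0.5% DMSO), in duplicate; DMSO baseline.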

Assay [11] is described as follows: APR_HepG2_MitoticArrest_72hr: Apredica 72-hour HepG2 Assay for Mitotic Arrest (AID 2282918). The note with it: high-content imaging, actives raise or lower the signal. The gist of the method:
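HepG2, 72 hr exposure, 0.39–200 uM in duplicate, 0.5% v/v DMSO final. Formaldehyde-fixed, Triton-permeabilized, anti-phospho-histone H3/FITC plus Hoechst. ArrayScan imaging at 20x; curves fit bidirectionally against DMSO baseline.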

Assay [12] in a line: APR_HepG2_MicrotubuleCSK_72hr: Apredica 72-hour HepG2 Assay for Microtubule CSK Stabilty (AID 2282919). The conditions noted are these: HepG2 microtubule cytoskeleton, high-content imaging, actives raise or lower the signal. The essentials: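 Ten-point dosing (0.39–200 uM, 0.5% DMSO) of HepG2 for 72 hr, with taxol as the cytoskeletal positive control. The cells were formaldehyde-fixed and then stained with alpha-tubulin/Cy5 and Hoechst. Imaging at 20x used a −2 um Z offset for tubulin.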

Assay [13] can be described thus: APR_HepG2_P-H2AX_24hr: Apredica 24-hour HepG2 Assay for H2AX Phosphorylation (AID 2282920). The note with it: high-content imaging, actives raise or lower the signal. The gist of the method:
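HCS fluorescence imaging of phospho-H2A.x immunostain (with Hoechst 33342 nuclear counterstain) in HepG2 after 24 hr compound exposure; 10 concentrations, 0.39–200 uM, duplicate wells, 0.5% v/v DMSO. Gain or loss of signal fitted relative to DMSO baseline.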

A short description of assay [14]: APR_HepG2_StressKinase_72hr: Apredica 72-hour HepG2 Assay for Stress Kinase (AID 2282921). The conditions noted are these: HepG2 stress kinase (phospho-c-Jun) imaging, actives raise or lower the signal. The gist of the method:
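Stress kinase signal is phospho-c-Jun immunofluorescence (1:500 primary, Cy3 secondary) in fixed, permeabilized human HepG2 cells imaged at 20x. Exposure lasted 72 hr over ten concentrations from 0.39 to 200 uM, 0.5% DMSO, in duplicate. Bidirectional fit versus DMSO.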

A short description of assay [15]: APR_HepG2_StressKinase_24hr: Apredica 24-hour HepG2 Assay for Stress Kinase (AID 2282922). The conditions noted are these: HepG2 stress kinase (phospho-c-Jun) imaging, actives raise or lower the signal. The gist of the method: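 After 24 hr compound treatment (up to 200 uM, final DMSO 0.5% v/v), HepG2 cells are fixed and multiplex-labeled; phospho-c-Jun intensity is captured by high-content fluorescence imaging and analyzed relative to DMSO.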

A short description of assay [16]: APR_HepG2_p53Act_72hr: Apredica 72-hour HepG2 Assay for p53 Activation (AID 2282923).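 Further: average cellular p53 protein immunofluorescence intensity in HepG2 cells.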 The note with it: high-content imaging, actives raise or lower the signal. The essentials: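 After 72 h with compound (ten points, 0.39 to 200 uM, final DMSO 0.5% v/v), fixed HepG2 cells were labelled with sheep anti-p53 and Hoechst 33342 and imaged; gain or loss versus DMSO scored.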

Assay [17] can be described thus: APR_HepG2_MitoMass_72hr: Apredica 72-hour HepG2 Assay for Mitochondrial Mass (AID 2282924).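 Further: MitoTracker Red CMXRos stain intensity per cell imaged as mitochondrial mass.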 The note with it: high-content imaging, actives raise or lower the signal. The gist of the method:
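Steps: treat HepG2 72 hr (0.39–200 uM, duplicate wells); load MitoTracker Red CMXRos, 250 nM, 30 min; fix with 3.7% formaldehyde, permeabilise with 0.5% Triton X-100; capture images, nuclei via Hoechst 33342; fit bidirectionally against DMSO.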

A short description of assay [18]: APR_HepG2_NuclearSize_72hr: Apredica 72-hour HepG2 Assay for Nuclear Size (AID 2282925). The note with it: high-content imaging, actives raise or lower the signal. The gist of the method: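 Compounds (0.39–200 uM, final DMSO 0.5%) were applied to HepG2 for 72 hr. Cells were then formaldehyde-fixed, permeabilized and labelled with Hoechst 33342. Nuclear diameter was quantified from six images per well.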

Active and inactive are the calls of the source. How the source made its calls: active means hit-call score of the fitted dose curve at least 0.9, where 1 is the maximum; inactive means score below 0.9.

In the case of `CN(C[C@@H](CC[N+]12CCC(C3CCCCC3)(CC1)CC2)c1ccc(Cl)c(Cl)c1)C(=O)c1cc(C(F)(F)F)cc(C(F)(F)F)c1`, the compound was called inactive in assay [1], in assay [2], in assay [9], in assay [14], in assay [15] and in assay [17]. The compound was called inactive in [18]. The half-maximal activity concentration (AC50) in [3] is 13.1 µM (active); in assay [4] it was 34.3 µM (active); in assay [5] it was 33.4 µM (active); in assay [6] it was 1.27 µM (active); in assay [7] it was 100 µM (active); in assay [8], 18.3 µM (active). Moreover, the AC50 in [10] was 31.8 µM (active); in [11] it was 36.3 µM (active); in assay [12] it was 28.4 µM (active); in assay [13], 35.1 µM (active); in assay [16] it was 26.7 µM (active).
For the compound `c1ccc2n[nH]nc2c1`, the call in [1], in assay [2], in assay [3], in assay [4], in assay [5] and in assay [6] was inactive. Besides, the call in assay [7], in assay [8], in [9], in assay [10], in assay [11] and in assay [12] was inactive. Further, the outcome in assay [13], in [14], in [15], in assay [16], in assay [17] and in [18] was inactive.
As for `Cc1cc(F)ccc1-c1cc(N2CC[C@@H](O)[C@H]2CO)ncc1N(C)C(=O)C(C)(C)c1cc(C(F)(F)F)cc(C(F)(F)F)c1`, the call in [1], in [2], in [3], in assay [4], in assay [5] and in assay [6] was inactive. In addition, the compound was classed as inactive in assay [7], in assay [9], in [12], in assay [14], in [15] and in assay [17]. The outcome in [18] was inactive. For the same compound, the AC50 in assay [8] was 94 µM (active); in assay [10], 57.7 µM (active); in [11], 74 µM (active); in [13] it was 53.8 µM (active); in assay [16], 65 µM (active).
Take `Oc1ccccc1`: the call in assay [1], in [2], in [3], in assay [4], in assay [5] and in [6] was inactive. Also, the result in assay [7], in [8], in assay [9], in [10], in assay [11] and in assay [12] was inactive. Besides, the compound was classed as inactive in assay [13], in assay [14], in [15], in [16], in assay [17] and in assay [18].
For the compound `OCCO`, the compound was called inactive in assay [1], in assay [2], in [3], in [4], in [5] and in assay [6]. Also, the result in [7], in assay [8], in [9], in assay [10], in [11] and in assay [12] was inactive. Further, the result in assay [13], in [14], in assay [15], in [16], in assay [17] and in [18] was inactive.
Take `CCN(Cc1cccnc1)C(=O)c1cccc(Cl)c1[C@]1(C)C(=O)N(Cc2ccc(OC)cc2OC)c2ccc(Cl)cc21`: the result in [1], in assay [2], in [3], in [4], in [5] and in [7] was inactive. Moreover, the compound was classed as inactive in assay [8], in [9], in assay [12], in assay [13], in [14] and in assay [15]. The compound was classed as inactive in [17] and in [18]. Moreover, the AC50 in assay [6] is 50.3 µM (active); in assay [10] it was 20.3 µM (active); in [11], 21.8 µM (active); in assay [16], 29.4 µM (active).
Turning to `O=CCCCC=O`, the compound was called inactive in [1], in assay [2], in [3], in assay [4], in assay [5] and in assay [6]. The result in assay [7], in [8], in assay [9], in [10], in [11] and in assay [12] was inactive. In addition, the result in assay [13], in assay [14], in assay [15], in assay [16], in assay [17] and in [18] was inactive.

The AC50 is the midpoint of the concentration-response curve, whichever way the signal moves.
